# HT1080NT lethal = kills 2HG-producing HT-1080-NT fibrosarcoma cells | HT-1080-NT fibrosarcoma viability, CellTiter-Glo ATP luminescence, 48 h | Potency, µM (highest dose often 46.1 µM), inactives show at the top dose activity, negative = less viability, hits mostly cytotoxic | 1.6% of 360,000 active | AID 686970;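 further: NT is the 2HG producing partner of a matched IDH1 knockdown line; 0% = DMSO-treated cells and -100% = media-only wells without cells; nearly all actives have a fitted effect of over 55% in size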
#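 Compounds were tested in concentration-response format on HT-1080-NT cells for 48 hours at 37 degrees C. Cell viability came from CellTiter-Glo luminescence; curves were classified by r2, response magnitude and activity.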
# DT40 TDP1 no CPT = qHTS for Inhibitors of human tyrosyl-DNA phosphodiesterase 1 (TDP1): qHTS in cells in absence of CPT; Potency, µM (highest dose often 46.2 µM), without a hit: at the highest dose activity change, negative = growth inhibition, actives largely listed as inhibitors; 15% of 420,000 active; DT40 Tdp1-/- hTDP1 cells, no CPT, ATP luminescence, 48 h; further: nearly all actives have a fitted effect of over 55% in size
#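 Growth kinetics read by CellTiter-Glo luminescence after ≥48 hr at 37 °C. Cells: DT40 Tdp1-/- stably carrying human TDP1, 400 per well, compound exposure in the absence of CPT (DMSO vehicle).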
# HT1080 IDH1KD tx = HT-1080 IDH1 knockdown cell toxicity (counter line); HT-1080 IDH1 knockdown viability, ATP luminescence, 48 h; Potency, µM (titrated, usually from 46.1 µM), inactives show at the highest dose activity, negative = toxicity, hits mostly cytotoxic; 2% of 360,000 active;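 further: 0% = DMSO wells and -100% = cell-free medium wells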
#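 Knockdown cells (IDH1KD HT-1080) received compounds 2 h after plating at 750 cells/well and were kept 48 h at 37 °C in 5% FBS RPMI. A CellTiter-Glo luminescence read gave % activity for curve fitting.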
# TDP1 cell CPT = growth inhibition of DT40 Tdp1-/-;hTDP1 cells with camptothecin (screen for TDP1 inhibitors); chicken DT40 Tdp1-/-;hTDP1 cells + 20 nM CPT, ATP luminescence, 48 h; Potency, µM (doses to about 46.2 µM), inactives show at the top dose activity change, negative = growth inhibition, usual class: inhibitors; 12% of 420,000 active; AID 686979; further: nearly all actives have a fitted effect of over 55% in size
#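 Cell growth measured by CellTiter-Glo luminescence after a minimum 48 h, 37 C compound exposure with 20 nM CPT in Tdp1-knockout DT40 cells stably expressing hTDP1, seeded 400/well; qHTS titration format.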
# KB-V1 cytotox = kills drug-selected multidrug resistant KB-V1 cells; KB-V1 MDR cells viability, CellTiter-Glo, 72 h; Potency, µM (titrated, usually from 46.1 µM), actives largely listed as cytotoxic; 3.4% of 400,000 active; further: nearly all actives have a fitted effect of over 60% in size
#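 KB-V1 MDR subline cells in DMEM (phenol-red free, 10% FBS) exposed to compounds in qHTS concentration series for 72 h at 37 degrees C. Viability read by CellTiter-Glo luminescence; concentration-effect curves fitted after normalization and correction.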
# KB-3-1 tox = KB-3-1 parental cell cytotoxicity. KB-3-1 viability, CellTiter-Glo ATP luminescence, 72 h. AID 1347075. 1.4% of 400,000 active. Potency, µM (series often up to 46.1 µM), most hits filed as cytotoxic; further: nearly all actives have a fitted effect of over 60% in size
#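 Luminescent ATP read-out (CellTiter-Glo) measures survival of drug-naive KB-3-1 cells after 72 h compound exposure at 37 °C. Titration series was screened from lowest to highest concentration, with DMSO vehicle plates as background controls.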
# An asterisk follows results filed as active; i = inactive; ? = inconclusive; . = no result given; [ ] = another dose, or the depositor's remark. Sampled rows, rich in hits. Any-hit rate of the full collection: about 19%. The call rests on the fitted dose curve; in most records, active means well fitted curve in the direction sought with a large enough effect; inconclusive means small, poorly fitted or top-dose-only effect, or another doubt; inactive means no such curve, though single readings can be large; an effect the other way counts as inactive or inconclusive. Unless noted, on the % scale 0 is the no-effect control and ±100 the full control effect; potency means the concentration at half of the fitted maximal effect.
SMILES,HT1080NT lethal,DT40 TDP1 no CPT,HT1080 IDH1KD tx,TDP1 cell CPT,KB-V1 cytotox,KB-3-1 tox
Cn1nc([N+](=O)[O-])c(C(C#N)c2ccccn2)c(Cl)c1=O (configuration not stated),-30%,3.7µM*,?,5.2µM*,i,i
Cc1ccc(-c2cc3ncc4c(n3n2)-c2cc(Cl)ccc2OC4)cc1,.,-10%,.,0%,i,i
CCOc1ccc(C(=O)Nc2ccc(-c3cc4ccccc4oc3=O)c(C)c2)cc1[N+](=O)[O-],-8%,12µM*,-11%,13µM*,i,i
COc1ccc(C2=NS(=O)(=O)N(C)C(C(=O)Nc3ccc4c(c3)OCO4)=C2)cc1OC,-8%,16µM*,-5%,16µM*,i,?
O=C(CN1CCN(c2ccccn2)CC1)Nc1ccc(Cl)c(C(F)(F)F)c1,1%,18µM*,-12%[9.24 µM],18µM*,?,i
COc1ccc(CCNC(=O)CCNC(=O)N2CC(=O)Nc3ccccc32)cc1,3%,-1%,9%,?,i,i
CCOc1cc(N2CCOCC2)c(OCC)cc1NC(=O)COC(=O)c1ccc(Cl)nc1,1%,-20%,17%,-17%,i,i
COc1ccc(Cl)cc1C(=O)NCC(C)C,8%,-11%,3%,7%,i,i
COc1ccccc1OCc1ccc(C(=O)N2CCN(C(=O)c3ccco3)CC2)cc1,13%,-26%,0%,-5%,5.2µM*,i
COc1ccccc1NC(=O)N(Cc1cccs1)Cc1cc2cc3c(cc2[nH]c1=O)OCO3,?,16µM*,?,?,?,?
CC1=C(C(=O)N(C)C)CC(CC(=O)NC2CCCCC2)C(=O)N1Cc1ccc(F)cc1 (configuration not stated),-1%,-25%,13%,-2%,?,i
O=C(Oc1ccc(-c2nnco2)cc1)C1CCN(C(=O)c2ccc(F)cc2)CC1,1%,-8%,10%,-11%,i,i
CCN(CCCNC(=O)C1CCC(=O)N1Cc1ccccc1Cl)c1cccc(C)c1 (configuration not stated),-4%,23µM*,-3%,16µM*,6.5µM*,i
O=C1NC[C@H](c2ccccc2)OC(=O)[C@H](Cc2ccc(F)cc2)CC/C=C/C[C@@H]1CC(=O)N(CCO)Cc1ccccc1,?,10µM*,.,9.2µM*,i,i
Cc1scc(C(=O)NNC(=S)NC(C)c2ccccc2)c1C (configuration not stated),12%,21µM*,9%,16µM*,i,i
O=C(CN(Cc1ccccc1)S(=O)(=O)c1cccc(C(F)(F)F)c1)NC1CCCCC1,-9%,?,-7%,?,3.7µM*,i
COc1ccc(OCCN2CCOCC2)cc1,-1%,5%,12%,6%,?,i
COc1ccc(OC)c(/C=C/C(=O)c2ccc(Cl)cc2)c1,?,?,?,18µM*,?,i
CCCCc1c(O)nc(SCC(=O)Nc2ccc(OC)cc2)n(-c2ccc(C)c(C)c2)c1=O,0%,2%,-5%,-5%,i,i
Cc1oc2c(c1C(=O)Nc1ccc(OC(F)(F)F)cc1)C1=NCCN1C=N2,.,-3%,.,-2%,i,i
Cc1ccc(C)c(NC(=O)c2ccc3nc(CCc4ccccc4)oc3c2)c1,.,-30%,.,-19%,i,i
Cc1ccc(N2C(=O)CCSC23C(=O)N(Cc2ccccc2)c2ccccc23)cc1 (configuration not stated),.,16µM*,.,?,?,i
CC(C)C1N(c2ccccc2)C(N)=C(C#N)C1(C#N)C#N (configuration not stated),-8%,23µM*,-3%,?,?,i
c1ccc(CNc2c(C3CCNCC3)nc3scc(-c4ccccc4)n23)cc1,-5%,-16%,-16%,?,i,i
CCc1noc(C)c1C(=O)N(C)CC(=O)Nc1cccc(OC)c1,-3%,3%,2%,-9%,i,i
SMILES,HT1080NT lethal,DT40 TDP1 no CPT,HT1080 IDH1KD tx,TDP1 cell CPT,KB-V1 cytotox,KB-3-1 tox
C=CCc1cc(Cl)ccc1OCCn1ccnc1,-7%,?,-24%,-34%,i,i
COc1ccc(C(C(=O)NC2CCCCC2)N(C(=O)Cc2c[nH]c3ccccc23)c2ccccc2C)cc1OC (configuration not stated),-18%,21µM*,-21%,?,?,i
Cc1ccc(Cl)cc1N(CC(=O)NC1CCCC1)C(=O)c1csnn1,14%,-5%,3%,4%,i,i
COc1ccc(C)cc1NC(=O)N1CCN(c2cc(-c3noc(C)n3)ccc2C)CC1,.,23µM*,.,?,?,i
O=C(NC1CCCCC1)N(c1ccccc1)c1nnc(-c2cccc([N+](=O)[O-])c2)s1,-8%,12µM*,8%,26µM*,i,i
O=C(c1cccc(N2CCCC2=O)c1)N1CCN(c2cccc(Cl)c2)CC1,?,3.3µM*,13µM*,?,?,5.2µM*
CCOc1ccc(OCCN2CCCCC2)cc1,13%,-15%,5%,-26%,?,i
Oc1ccc(C(=S)N2CCN(c3cccc(Cl)c3)CC2)cc1,?,?,?,?,i,i
O=C(NCCO)c1cccc2c1C(=O)c1ccccc1-2,14%,?,25%,-25%,i,i
COC(=O)C1=CN(Cc2ccc(OC)c(OC)c2)C=C(C(=O)OC)C1c1ccccc1F,-5%,?,-22%,?,i,i

# Source: PubChem
